Experimental data from publication PMC4336329 (PLoS ONE, 2015).
Among all 310,000 compounds or so, about 2,200 (0.71%) showed an effect of 50% or more. Effects have a minus sign here. This excerpt belongs to a sample that is enriched for strong results.

target: human ether-à-go-go-related gene (hERG) potassium channel (human, UniProt Q12809); test: primary screen, population patch clamp on CHO cells stably expressing hERG; higher = less effect of the substance
Protocol: Briefly, Chinese hamster ovary (CHO) cells stably expressing the hERG channel were dislodged from tissue culture flasks and dispensed into PPC plates. […] During the recording, background leak currents were estimated by a 100 ms step to -80 mV from an initial holding potential of -70 mV and subtracted from the subsequent current measurement. The campaign was conducted in two phases using slight differences in recording protocol. In the first phase, the initial voltage pulse used a 100 ms step to -30 mV from a holding potential of -70 mV, a 2 s conditioning step to +25 mV, and a 2 s test step to -30 mV. During the second phase of the screen, the potential during the conditioning step was raised to +45 mV. In both phases of the campaign, a secondary voltage pulse was applied using the same parameters as the second phase initial pulse. The initial and secondary pulses were applied in the absence of compound, and upon application of 1 μM and 10 μM test concentrations. Small molecule effects on hERG current density were quantified by […].

Chain of human ether-à-go-go-related gene (hERG) potassium channel (Q12809 whole entry, looked up): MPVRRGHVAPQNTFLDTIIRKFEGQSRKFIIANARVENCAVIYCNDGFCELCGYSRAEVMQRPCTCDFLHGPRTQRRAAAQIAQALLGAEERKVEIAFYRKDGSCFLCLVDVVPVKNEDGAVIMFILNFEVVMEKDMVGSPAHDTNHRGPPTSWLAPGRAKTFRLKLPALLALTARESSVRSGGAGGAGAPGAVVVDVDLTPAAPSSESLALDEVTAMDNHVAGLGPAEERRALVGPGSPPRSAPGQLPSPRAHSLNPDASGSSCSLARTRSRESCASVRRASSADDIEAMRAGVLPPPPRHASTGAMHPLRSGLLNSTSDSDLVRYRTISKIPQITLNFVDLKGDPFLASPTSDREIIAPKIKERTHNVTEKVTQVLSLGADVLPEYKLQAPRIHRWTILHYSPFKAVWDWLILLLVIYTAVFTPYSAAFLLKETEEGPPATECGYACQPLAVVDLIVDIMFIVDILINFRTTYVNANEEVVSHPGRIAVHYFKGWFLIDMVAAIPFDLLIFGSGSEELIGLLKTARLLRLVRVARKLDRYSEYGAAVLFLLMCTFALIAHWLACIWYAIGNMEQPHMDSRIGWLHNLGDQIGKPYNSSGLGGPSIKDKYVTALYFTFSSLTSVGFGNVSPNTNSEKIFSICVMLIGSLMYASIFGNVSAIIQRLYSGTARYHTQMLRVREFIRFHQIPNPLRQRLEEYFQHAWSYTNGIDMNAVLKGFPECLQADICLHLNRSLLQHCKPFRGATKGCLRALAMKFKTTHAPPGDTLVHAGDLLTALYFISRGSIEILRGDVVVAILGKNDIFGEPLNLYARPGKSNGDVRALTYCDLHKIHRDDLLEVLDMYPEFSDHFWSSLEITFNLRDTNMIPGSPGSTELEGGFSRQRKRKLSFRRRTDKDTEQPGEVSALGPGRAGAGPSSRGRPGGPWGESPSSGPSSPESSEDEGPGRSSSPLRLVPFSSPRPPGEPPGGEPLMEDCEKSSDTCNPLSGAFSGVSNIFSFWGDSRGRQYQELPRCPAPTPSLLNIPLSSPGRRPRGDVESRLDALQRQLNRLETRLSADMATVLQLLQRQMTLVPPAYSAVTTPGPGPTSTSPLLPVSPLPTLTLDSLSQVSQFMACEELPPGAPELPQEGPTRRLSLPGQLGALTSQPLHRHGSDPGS

First: O=C(COC(=O)CN1C(=O)c2ccccc2C1=O)Nc1cccc(F)c1
Second: Cc1ccc(C)c(NC(=O)COC(=O)CNC(=O)c2ccccc2Cl)c1
The “hERG current change (%, negative = inhibition) at 1uM” value of the first is lower: 5.95% for the first, 9.98% for the second.

Going from `Cc1cc(Cl)cc(Cl)c1CNc1c([N+](=O)[O-])c(=O)oc2ccccc12` to `Cc1nc2ccccc2nc(C)c1=NOCc1ccc(Cl)cc1Cl`, the “hERG current change (%, negative = inhibition) at 1uM” value falls from 7.59% to 0.014%.

Compared with `CC(C)c1cccc(C(C)C)c1NC(=O)CN1C(=O)NC2(CCCCCCC2)C1=O`, `COC(=O)c1cc(NC(=O)CN2CCC(C(N)=O)(N3CCCCC3)CC2)cc(C(=O)OC)c1` is lower in “hERG current change (%, negative = inhibition) at 1uM” value: 8.87% for the first, 5.65% for the second.

Going from `Cc1ccc(S(=O)(=O)CC(=O)c2ccc(C(C)(C)C)cc2)cc1` to `Br.COc1ccc(C(=O)Cn2c(=N)n(C)c3ccccc32)cc1`, the “hERG current change (%, negative = inhibition) at 1uM” value falls from 2.43% to -9.98%.

First: Br.CCn1c(=N)n(CC(=O)c2ccc(OC)cc2)c2ccccc21
Second: Br.CCCCn1c(=N)n(CC(=O)c2ccc(OC)cc2)c2ccccc21
The “hERG current change (%, negative = inhibition) at 1uM” value of the first is higher: -0.629% for the first, -62.2% for the second.

First: C=CCOn1c(C)c(C(C)=O)c2c3nonc3ccc21
Second: CC(=O)Nc1ccc(-c2nnc(SCc3ccccc3C#N)n2C)cc1
The “hERG current change (%, negative = inhibition) at 1uM” value of the first is higher: 13.1% for the first, -5.5% for the second.

Compared with `O=C(OCc1ccc2c(c1)OCO2)c1ccc(S(=O)(=O)N2CCCC2)cc1`, `CCOc1ccc(S(=O)(=O)N2CCC(C(=O)N3CCN(c4ccccc4F)CC3)CC2)cc1C` is lower in “hERG current change (%, negative = inhibition) at 1uM” value: 3.44% for the first, -1.32% for the second.

Going from `O=C1N=C2SCCN2/C1=C\c1ccccc1Cl` to `CCc1nc2scc(-c3ccccc3)c2c(=O)n1N`, the “hERG current change (%, negative = inhibition) at 1uM” value falls from 5.64% to 2.81%.

Compared with `CCn1c2ccccc2c2cc(NC(=O)CSc3nnnn3-c3ccccc3)ccc21`, `CC(=O)Nc1ccc(SCC(=O)Nc2ccccc2Oc2ccccc2)cc1` is lower in “hERG current change (%, negative = inhibition) at 1uM” value: 9.35% for the first, 3.2% for the second.

Going from `O=C(NCCCn1ccnc1)/C(=C/c1ccco1)NC(=O)c1ccco1` to `O=C(NCCCn1ccnc1)/C(=C\c1ccco1)NC(=O)c1ccco1`, the “hERG current change (%, negative = inhibition) at 1uM” value falls from -10.2% to -10.8%.

Going from `Cc1ccc(C(=O)N/C(=C\c2ccco2)C(=O)NCCCn2ccnc2)cc1C` to `Cc1ccc(C(=O)N/C(=C\c2ccco2)C(=O)NCCCn2ccnc2)cc1`, the “hERG current change (%, negative = inhibition) at 1uM” value falls from -15.7% to -64.1%.

Going from `COc1ccc(C(=O)N/C(=C\c2ccco2)C(=O)NCCCn2ccnc2)cc1` to `Cc1ccc(C(=O)N/C(=C/c2ccco2)C(=O)NCCCn2ccnc2)cc1`, the “hERG current change (%, negative = inhibition) at 1uM” value falls from -0.883% to -62.5%.

First: O=C(Nc1nc(-c2nc3ccccc3s2)cs1)C1COc2ccccc2O1 (stereo not drawn)
Second: COC(=O)c1sc(NC(=O)c2cc(-c3ccccc3)nc3ccccc23)c(C#N)c1C
The “hERG current change (%, negative = inhibition) at 1uM” value of the first is higher: 13.3% for the first, -6.75% for the second.

First: COc1ccc(-n2cnnc2SCC(=O)Nc2nc(C)c(Cl)cc2Cl)cc1
Second: CC(C)CC(=O)Nc1cc2nn(-c3ccccc3)nc2cc1Cl
The “hERG current change (%, negative = inhibition) at 1uM” value of the first is lower: -8.71% for the first, -0.947% for the second.

Compared with `CCOCCCn1c(=NC(=O)c2ccco2)c(C(=O)OCC)cc2c(=O)n3cccc(C)c3nc21`, `CCCCn1c(=NC(=O)c2ccco2)c(C(=O)OCC)cc2c(=O)n3cccc(C)c3nc21` is higher in “hERG current change (%, negative = inhibition) at 1uM” value: -73.9% for the first, -16.5% for the second.

Going from `CCCn1c(=NC(=O)c2ccco2)c(C(=O)OCC)cc2c(=O)n3ccccc3nc21` to `CCCCCn1c(=NC(=O)c2ccco2)c(C(=O)OCC)cc2c(=O)n3ccccc3nc21`, the “hERG current change (%, negative = inhibition) at 1uM” value falls from -6.68% to -30.9%.

Compared with `CCOC(=O)c1cc2c(=O)n3cccc(C)c3nc2n(CC(C)C)c1=NC(=O)c1ccco1`, `CCOC(=O)c1cc2c(=O)n3cccc(C)c3nc2n(Cc2ccco2)c1=NC(=O)c1ccccc1` is higher in “hERG current change (%, negative = inhibition) at 1uM” value: -64.7% for the first, 0.671% for the second.

Compared with `O=C(NC1CC1)c1ccc(S(=O)(=O)NC2CCCCCC2)cc1`, `Cc1sc2ncn(CC(=O)N3CCC(C(N)=O)CC3)c(=O)c2c1S(=O)(=O)N1CCOCC1` is higher in “hERG current change (%, negative = inhibition) at 1uM” value: 2.1% for the first, 10.1% for the second.

First: Cc1ccccc1NC(=O)CSC(N)=O
Second: CC(OC(=O)c1cccc(-n2cnnn2)c1)c1nc2ccccc2c(=O)[nH]1 (stereo not drawn)
The “hERG current change (%, negative = inhibition) at 1uM” value of the first is higher: 24% for the first, 7.2% for the second.

First: CN(C)CCCN1C(=O)CSC1c1ccc([N+](=O)[O-])cc1.Cl (stereo not drawn)
Second: CCN(CC)CCCN1C(=O)CSC1c1ccc([N+](=O)[O-])cc1.Cl (stereo not drawn)
The “hERG current change (%, negative = inhibition) at 1uM” value of the first is higher: -11.4% for the first, -74.4% for the second.

Going from `CCN(CC)CCCN1C(=O)CSC1c1ccc2c(c1)OCO2.Cl` (stereo not drawn) to `Cc1ccc(CN2CCN(Cc3cnc(C)s3)CC2CCO)cc1` (stereo not drawn), the “hERG current change (%, negative = inhibition) at 1uM” value rises from -15.9% to -0.701%.

First: OCCC1CN(Cc2cccc3nccnc23)CCN1Cc1ccc(F)c(F)c1 (stereo not drawn)
Second: Cc1ccc(CN2CCN(Cc3cccc4nccnc34)CC2CCO)cc1 (stereo not drawn)
The “hERG current change (%, negative = inhibition) at 1uM” value of the first is higher: -11.8% for the first, -53.3% for the second.

Going from `Cc1ccc(CN2CCN(Cc3ccccn3)CC2CCO)cc1` (stereo not drawn) to `Cc1ccc(CN2CCN(Cc3cccc(C)n3)CC2CCO)cc1` (stereo not drawn), the “hERG current change (%, negative = inhibition) at 1uM” value rises from -5.1% to -2.38%.

First: Cc1ccc(CN2CCN(Cc3ccccc3)C(CCO)C2)s1 (stereo not drawn)
Second: CC(C)Cn1c(CN2CCN(C)C(CCO)C2)nc2ccccc21 (stereo not drawn)
The “hERG current change (%, negative = inhibition) at 1uM” value of the first is lower: -26.7% for the first, 12.7% for the second.
